Compound activity deposited in PubChem BioAssay by National Center for Advancing Translational Sciences (NCATS).
This is a sample that favours compounds with a hit; in the whole collection about 3.1% have one here.
TRb-SRC2 inh: inhibitors of human thyroid hormone receptor beta-SRC2 interaction. TRbeta-SRC2 peptide binding, fluorescence polarization; receptor liganded with 1 µM T3. Potency, µM (doses to about 106 µM), actives largely listed as inhibitors. P10828. actives 0.065% (n = 280,000). AID 1469; also: nearly all actives have a fitted effect of over 50% in size
Target sequence (P10828 whole entry, looked up): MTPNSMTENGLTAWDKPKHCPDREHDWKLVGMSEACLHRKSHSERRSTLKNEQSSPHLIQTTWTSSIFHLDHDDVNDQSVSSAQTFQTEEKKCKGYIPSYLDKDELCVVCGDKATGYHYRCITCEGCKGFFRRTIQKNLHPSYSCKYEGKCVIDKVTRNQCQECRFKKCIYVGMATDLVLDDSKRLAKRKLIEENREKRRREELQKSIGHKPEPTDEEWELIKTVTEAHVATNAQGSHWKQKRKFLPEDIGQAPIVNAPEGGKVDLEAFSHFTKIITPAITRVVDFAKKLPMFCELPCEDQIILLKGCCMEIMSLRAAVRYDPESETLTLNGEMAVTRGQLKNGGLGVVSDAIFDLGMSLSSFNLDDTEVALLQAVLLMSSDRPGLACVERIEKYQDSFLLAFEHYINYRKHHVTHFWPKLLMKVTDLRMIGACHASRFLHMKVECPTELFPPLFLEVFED
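Fluorescence polarization of 20 nM Texas Red SRC2 peptide with 0.6 uM human TRb ligand-binding domain, in Tris buffer with 1uM T3 and 5% DMSO. Incubated 5 hr ambient; normalized to unbound and bound controls.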
Tau ThT inhib: blocks human tau fibril formation measured by thioflavin T; P10636; recombinant tau K18 P301L, heparin-induced fibrillization, ThT fluorescence; Potency, µM (series often up to 57.4 µM), hits mostly inhibitors; actives 2.1% (n = 270,000); AID 1460; also: nearly all actives have a fitted effect of over 55% in size
Target sequence (P10636 561-689 P618L limits assumed): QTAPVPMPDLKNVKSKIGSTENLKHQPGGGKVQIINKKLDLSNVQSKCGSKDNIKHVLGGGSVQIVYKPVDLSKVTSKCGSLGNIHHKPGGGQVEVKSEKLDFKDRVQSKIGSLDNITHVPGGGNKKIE
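Heparin-induced (20 uM) aggregation of recombinant human K18 P301L tau, 15 uM unlabeled with 0.24 uM labeled, pH 7 acetate buffer, 6 hr at 37 C with compound. Fibrils quantified by 30 uM ThT fluorescence after 1 hr ambient incubation.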
Tau fluor cs: counter-screen for tau fibril formation inhibitors; tau K18 P301L (four-repeat tau fragment) Alexa594 fluorescence, heparin fibrillization; Potency, µM (series often up to 57.7 µM); actives 0.93% (n = 280,000); AID 1463; also: nearly all actives have a fitted effect of over 55% in size
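Human K18 P301L tau (15 uM unlabeled plus 0.24 uM Alexa 594-labeled, final) in 100 mM sodium acetate pH 7 was mixed with compound and 20 uM heparin and incubated 6 hr at 37 C.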
TexasRed fluor: counter-screen for TRb-SRC2 inhibitors: fluorescence interference. AID 1479. TRb/SRC2 Texas Red total fluorescence interference. Potency, µM (series often up to 106 µM). actives 0.29% (n = 280,000); active = well fitted curve in either direction with a large enough effect; inconclusive = small, poorly fitted or top-dose-only effect
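Human TRβ ligand-binding domain (0.6 uM) and Texas Red SRC2 peptide (20 nM) in Tris buffer with 1 uM T3 and 5% DMSO were incubated with pinned compound for 5 hr at ambient temperature. Total fluorescence was computed as S + 2P (555/632 nm).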
GoLoco inh red: blocks human Gai1 binding to RGS12 GoLoco peptide, red readout. P63096. Gai1:RGS12 GoLoco peptide FP, rhodamine, 10 min. Potency, µM (series often up to 61.6 µM), hits mostly inhibitors. actives 0.44% (n = 230,000). AID 880; active = well fitted inhibition curve with a large enough effect, not every such curve was filed as active; inactive = no such curve, though single readings can be large or run the other way; also: nearly all actives have a fitted effect of over 30% in size
Tau FP inhib: inhibitors of human tau fibril formation; P10636; K18 P301L tau heparin fibrillization, Alexa594 FP, 6 h; Potency, µM (doses to about 57.7 µM), actives largely listed as inhibitors; actives 0.39% (n = 280,000); AID 1468; also: nearly all actives have a fitted effect of over 55% in size
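Human K18 P301L fragment (15 uM unlabeled plus 0.24 uM Alexa 594-labeled) in 100 mM sodium acetate pH 7 with compound, aggregation induced by 20 uM heparin for 6 hr at 37 C. ThT (30 uM) added for 1 hr, then Alexa 594 FP read.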
Large screens that a line does not name were inactive; ! = a repeat was not active; [ ] = dose if it differs, or a comment. Unless noted, calls follow the shape of the dose curve; as a rule, active = well fitted curve in the direction sought with a large enough effect; inconclusive = small, poorly fitted or top-dose-only effect, or another doubt; inactive = no such curve, though single readings can be large; an effect the other way counts as inactive or inconclusive.

CC(C)Cn1cc(C(=O)NCc2cccs2)c2c3ccccc3n(C)c2c1=O	Tau ThT inhib 10µM (no result: GoLoco inh red)
CCN(Cc1ccccc1)c1ccc(/C=N/NS(=O)(=O)c2cccc([N+](=O)[O-])c2)cc1	Tau ThT inhib inconclusive, Tau fluor cs 7.94µM[quencher]
CC(=C1C(=O)c2ccccc2C1=O)N1CCC(C(N)=O)(N2CCCCC2)CC1	Tau ThT inhib 31.6µM
CC(=O)c1sc2nsc(SCCN3CCCC3)c2c1N	Tau ThT inhib 10µM
CCNC(=S)N/N=C1\C(=O)c2cccc3cccc1c23	Tau ThT inhib inconclusive
Cc1cc(NC(=O)CSc2nc3ccccc3c(=O)n2C2CCCC2)no1	none
CSc1cccc(NC(=O)Cn2ncn3c(cc4ccccc43)c2=O)c1	Tau fluor cs 20µM[quencher] (no result: GoLoco inh red)
COc1ccc(-n2c(SCC(=O)c3ccccc3)nc3c([nH]c4ccccc43)c2=O)cc1	none (no result: GoLoco inh red)
O=C1C2=CC[C@H]3C(=O)N(C[C@@H]4CCCO4)C(=O)[C@@H]3[C@@H]2[C@H](O)[C@@H]2O[C@H]12	Tau ThT inhib 3.2µM, Tau FP inhib inconclusive (no result: GoLoco inh red)
O=[N+]([O-])c1ccccc1NCc1c(O)ccc2ccccc12	Tau ThT inhib inconclusive, Tau fluor cs 12.6µM[quencher]
COc1ccc2nc(N3CCCCC3)c(C#N)cc2c1	none
COC(=O)c1cc2sc(Cl)cc2n1Cc1nc(-c2ccc(OC)cc2)oc1C	none (no result: GoLoco inh red)
COCCNC(=O)CSc1nc(-c2cc(OC)c(OC)c(OC)c2)[nH]c1-c1ccc(Cl)cc1	Tau ThT inhib inconclusive, Tau fluor cs 15.8µM[quencher], Tau FP inhib inconclusive (no result: GoLoco inh red)
COc1ccc(C(=O)NCCSc2ccccc2)cc1	none
COc1cccc(C(=O)Nc2ccccc2C(=O)OCc2cc(=O)n3nc(C)sc3n2)c1	none (no result: GoLoco inh red)
CCCCC(CC)C(=O)Nc1ccc(C#N)cc1 (stereo not drawn)	none
CCCCN(c1ccccc1)S(=O)(=O)c1ccc2c(c1)CC(C)N2C(=O)C1CC1 (stereo not drawn)	none (no result: GoLoco inh red)
CC(=O)OCC(=O)Nc1ccc([N+](=O)[O-])cc1Cl	none
CC(=O)Nc1ccc(SCC(=O)OCC(=O)NC(=O)NC2CCCC2)cc1	none
CCCCOP(=O)(c1ccc(N(C)C)cc1)C(Nc1ccccc1)c1ccccc1 (stereo not drawn)	none
O=C(CCc1ccc(S(=O)(=O)N2CCOCC2)cc1)N/N=C/c1ccc(F)cc1F	none
O=C(Nc1nc(-c2ccccn2)cs1)c1ccc([N+](=O)[O-])o1	Tau ThT inhib 12.6µM, Tau fluor cs inconclusive, Tau FP inhib inconclusive
O=[N+]([O-])c1ccc(/C=N/Nc2nc(-c3ccccc3)c3cc(Br)ccc3n2)o1	Tau ThT inhib 2.8µM
CC(C)N=c1cc2n(-c3ccc(Cl)cc3)c3ccccc3nc-2cc1Nc1ccc(Cl)cc1	GoLoco inh red 10µM (no result: Tau ThT inhib, Tau fluor cs, Tau FP inhib)
COc1ccc(-c2[nH]ncc2CN2CCCCCCC2)c(OC)c1	none
CCOc1ccc(-c2nonc2NC(=O)c2oc3ccc(F)cc3c2C)cc1	TexasRed fluor 0.79µM[quencher] (no result: GoLoco inh red)
N#C/C(=C/c1ccc(N2CCCCC2)o1)C(=O)Nc1ccc(Cl)cc1	Tau ThT inhib inconclusive
Cc1cc(/C=C2/C(=O)NN(c3ccccc3)C2=O)c(C)n1-c1ccc(O)cc1	Tau ThT inhib 12.6µM
Cc1ccc2cc(COC(=O)c3ccncc3)c(=O)[nH]c2c1	none
CCOc1cc(CNc2ccc(N(C)C)cc2)cc(Br)c1OCC(=O)NC(C)(C)C	TRb-SRC2 inh 40µM, Tau ThT inhib 7.9µM, Tau fluor cs inconclusive, TexasRed fluor 45µM[fluorescent], Tau FP inhib 16µM
CCN(CC)S(=O)(=O)c1ccc(C(=O)NCCSc2c(-c3ccc(F)cc3)[nH]c3ccccc23)cc1	Tau fluor cs 4.5µM[quencher] (no result: GoLoco inh red)
O=C(N/N=C/c1cccc(F)c1)c1cc(-c2ccco2)nc2ccccc12	Tau ThT inhib inconclusive, Tau fluor cs inconclusive, TexasRed fluor 31.6µM[quencher]
Cc1ccc(N=C2NC(=O)/C(=C\c3ccco3)S2)cc1	Tau ThT inhib inconclusive
CCOC(=O)c1cnn(Cc2ccccc2)c1N	none
COc1ccc(C(=O)Nc2cccc3c2C(=O)NC3=O)cc1S(=O)(=O)N1CCOCC1	none
CCOC(=O)COc1c(OC)cc(Cl)cc1C1Nc2ccccc2C(=O)N1c1cccc(C)c1 (stereo not drawn)	none
CC(C)c1ccccc1NC(=O)CNCCc1ccc(C(F)(F)F)cc1	none
CC(/C=C/c1ccco1)=N/NC(=O)CNc1ccccc1C	Tau ThT inhib inconclusive
Cc1cc([N+](=O)[O-])ccc1-c1ccc(C2Nc3ccccc3C(=O)N2O)o1 (stereo not drawn)	Tau ThT inhib 14.1µM, Tau fluor cs inconclusive
CC1(OC(=O)CCc2ccccc2)C(=O)C=C2C=C(c3ccsc3)OC=C2C1=O (stereo not drawn)	Tau ThT inhib 25.1µM, Tau FP inhib inconclusive
COC(=O)[C@@]1(Cc2ccc(F)cc2)[C@H]2c3cc(C(=O)N(C)C)n(Cc4ccc(C)o4)c3C[C@H]2CN1C(=O)c1ccccc1	Tau ThT inhib inconclusive
COc1ccc(/C=C2\CCc3c2nc2ccccc2c3C(=O)O)cc1OC	Tau ThT inhib inconclusive
S=C(NNc1ccc2ccccc2c1)NC1CCCCC1	Tau ThT inhib 25.1µM, Tau fluor cs inconclusive, Tau FP inhib inconclusive
Cc1nc2ncnn2c(C)c1CCC(=O)N1CCN(c2ccc(F)cc2)CC1	none (no result: GoLoco inh red)
Cc1nnc(N/N=C/c2cccc(OCc3ccc(Cl)c(Cl)c3)c2)n1N	Tau ThT inhib 12.6µM, Tau fluor cs 25.1µM[quencher]
CC1=NN(C(N)=S)C(=O)C1N=Nc1ccc(C)cc1C (stereo not drawn)	Tau ThT inhib 3.16µM, Tau fluor cs inconclusive
CC1=NN(c2ccccc2)C(=O)C1N=Nc1ccc(C)cc1 (stereo not drawn)	none
COc1cccc(NC(=O)CN(Cc2ccccc2)S(=O)(=O)c2ccc3nc(C)sc3c2)c1	none (no result: GoLoco inh red)
Cc1ncoc1C(=O)Nc1ncc([N+](=O)[O-])s1	Tau ThT inhib 25µM, Tau FP inhib inconclusive
COc1cc(C2=NOC(C(=O)Nc3c(C)n(C)n(-c4ccccc4)c3=O)C2)cc(OC)c1OC (stereo not drawn)	none (no result: Tau ThT inhib)
CCn1c(C(=O)N2CCC(C(=O)NCCc3ccc(OC)cc3OC)CC2)cc2sccc21	Tau ThT inhib inconclusive, TexasRed fluor 22µM[quencher] (no result: GoLoco inh red)
O=C(O)c1ccc(-c2nc(-c3ccccc3)c(-c3cccs3)[nH]2)cc1	Tau FP inhib inconclusive (no result: Tau ThT inhib)
Nc1cc(=O)nc(SCC(=O)Nc2ccc(F)cc2)n1-c1ccccc1Cl	none (no result: GoLoco inh red)
